Calls of active or inactive are those of the source.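 How the source made its calls, unless noted: active means NADPH fluorescence slope more negative than the mean of all samples by about 3 SD, 99.7% confidence; inactive means the rest.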
Key:
[1] = inhibitors of TNFa-induced NFkB p65 translocation, primary screen, imaging, HUVEC, MLSMR starter and 10KST1 sets (AID 438;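 active means inhibition above 20% together with a positive visual image hit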;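 further: compound added about 3h40 before a 20 min TNFalpha stimulation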;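 on inhibition: signal is the nuclear over cytoplasmic p65 intensity ratio per well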); conditions: HUVEC TNFa-induced p65 nuclear translocation; cell count: measured here: nuclei count (cytotoxicity indicator), at 2.08 µM; inhibition: at 2 µM, stronger effect = higher value, 0% TNFa-plus-vehicle, 100% no-TNFa wells
[2] = reduction of polyQ htt aggregates in cells – imaging, exon1htt(103Q)mCFP cells, high-content imaging, primary screen (AID 483;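 active means visual image review flags a hit and inhibition of aggregation exceeds 20%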;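 further: compound exposure lasted 3 days before fixation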;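 on nuclei count: percent of the per-plate median nuclei count of sample wells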); conditions: exon1htt(103Q)mCFP cell line, aggregate imaging, at 2 µM; inhibition of aggregation: stronger effect = higher value; nuclei count: measured here: cell count, toxicity
[3] = endothelial E-selectin expression blockers – imaging, HUVEC, immunofluorescence, MLSMR starter and 10KST1 sets, primary screen (AID 487;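 active means visually confirmed hit in the image check and inhibition above 20%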;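 on inhibition: signal is fraction of cell area covered by stained E-selectin grains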;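 on nuclei count: 100% = median nuclei count of all wells on the same plate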); conditions: HUVEC TNFalpha-induced E-selectin immunofluorescence imaging, at 2 µM; inhibition: stronger effect = higher value; nuclei count: measured here: cell number, toxicity
[4] = biological target: Voltage-gated potassium channel subunit beta-2 (Rattus norvegicus) (UniProt P62483); assay: inhibitors of rat Kvbeta2 reductase activity – biochemical, NADPH fluorescence, primary screen (AID 622;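 active means fluorescence slope higher than the sample average by over 3 SD, cut at about -0.22 in these data, passing the limit was not always enough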;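 further: slope of raw intensity against log time taken from 70 to 1610 s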); conditions: recombinant KvBeta, 4-cyanobenzaldehyde reduction, at 10 µM, stronger effect = higher value
Chain of Voltage-gated potassium channel subunit beta-2 (Rattus norvegicus) (P62483 whole entry, looked up): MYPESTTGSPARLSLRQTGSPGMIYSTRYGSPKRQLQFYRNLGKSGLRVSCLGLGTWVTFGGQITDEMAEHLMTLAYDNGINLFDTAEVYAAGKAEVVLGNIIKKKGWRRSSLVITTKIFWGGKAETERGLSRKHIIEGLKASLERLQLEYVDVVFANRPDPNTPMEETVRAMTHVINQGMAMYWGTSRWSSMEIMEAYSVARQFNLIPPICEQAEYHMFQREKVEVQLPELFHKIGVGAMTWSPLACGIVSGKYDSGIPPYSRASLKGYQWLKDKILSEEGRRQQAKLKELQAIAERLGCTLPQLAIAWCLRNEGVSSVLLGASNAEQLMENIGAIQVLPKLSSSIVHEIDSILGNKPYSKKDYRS

[5] = biological target: Voltage-gated potassium channel subunit beta-2 (Rattus norvegicus) (UniProt P62483); assay: enhancers of rat Kvbeta2 NADPH turnover – biochemical, NADPH fluorescence, primary screen (AID 623); conditions: Recombinant KvBeta, NADPH fluorescence decrease slope, 10 min; at 10 µM; stronger effect = lower value;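 further: fluorescence intensity change per second fitted from 20 to 320 s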
[6] = biological target: Alpha-2C adrenergic receptor (Homo sapiens) (UniProt P18825); assay: compounds altering alpha2C-coupled GIRK flux – cell-based, HEK293 alpha2C/GIRK1/2, thallium flux, primary screen (AID 624;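 active means fluorescence slope after compound addition differing from the mean of all screened samples at 99.7% confidence, in either direction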;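 further: slope of fluorescence ratio to pre-addition baseline per second over 15 to 24 s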); conditions: thallium flux BTC fluorescence, at 10 µM, actives lie on both sides
Chain of Alpha-2C adrenergic receptor (Homo sapiens) (P18825 whole entry, looked up): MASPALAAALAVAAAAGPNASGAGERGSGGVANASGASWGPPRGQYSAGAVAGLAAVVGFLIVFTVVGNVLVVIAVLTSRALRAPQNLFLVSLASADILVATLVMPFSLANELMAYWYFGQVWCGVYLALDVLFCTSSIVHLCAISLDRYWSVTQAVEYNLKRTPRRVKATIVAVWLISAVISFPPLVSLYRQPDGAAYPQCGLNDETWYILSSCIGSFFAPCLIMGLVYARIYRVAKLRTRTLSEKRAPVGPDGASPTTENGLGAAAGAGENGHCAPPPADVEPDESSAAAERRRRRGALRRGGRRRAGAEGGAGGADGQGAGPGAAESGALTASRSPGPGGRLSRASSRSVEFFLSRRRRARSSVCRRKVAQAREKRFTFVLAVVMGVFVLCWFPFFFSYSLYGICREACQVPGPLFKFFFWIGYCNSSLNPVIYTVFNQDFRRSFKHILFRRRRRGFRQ

[7] = blockers of RIG-like receptor reporter activation – cell-based, Sendai virus stimulus, luciferase, 10K MLSCN set, TLR/RLR signaling modifier project, primary screen (AID 602276;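 active means inhibition at or above 50% at 10 µM; inactive means inhibition below 50%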;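 further: firefly luciferase from ISG56 promoter only with Renilla not read in this screen; 0% = Sendai virus plus DMSO and 100% = medium plus DMSO without virus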); conditions: HEK293 RL24 IRF3 luciferase reporter, at 10 µM, stronger effect = higher value
[8] = TLR3 IRF3 reporter activation blockers – cell-based, poly I:C stimulus, luciferase, 10K MLSCN set, primary screen (AID 602277;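 active means inhibition of the reporter signal at or above 50%; inactive means inhibition below 50%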); conditions: HEK293-TLR3 RL24 IRF3 luciferase reporter, at 10 µM, stronger effect = higher value

SMILES	cell count [1]	inhibition [1]	inhibition of aggregation [2]	nuclei count [2] [%]	inhibition [3]	nuclei count [3] [%]	fluorescence slope [4]	NADPH fluorescence slope [5]	slope [6]	inhibition [7]	inhibition [8]
C=CCN(C(=O)CNC(=O)c1ccco1)C(C(=O)NC1CCCCC1)c1ccccc1F (stereo not drawn)	398	-1.6% (inactive)	18.6% (inactive)	106	5.7% (inactive)	101	-0.612 (inactive)	1.7e-06 (inactive)	0.00581 (inactive)	-3.24% (inactive)	10.3% (inactive)
CCOC(=O)c1cnc(SC2CC(=O)N(c3ccc(OC)c(OC)c3)C2=O)nc1N (stereo not drawn)	811	-3.6% (inactive)	-0.6% (inactive)	95.4	-110% (inactive)	135	-0.531 (inactive)	1.4e-05 (inactive)	0.00718 (inactive)	-6.56% (inactive)	-2.72% (inactive)
CCOc1ccccc1N(CC(=O)N1CCOCC1)S(=O)(=O)c1ccccc1	338	0.7% (inactive)	0.9% (inactive)	100	44.4% (inactive)	98.7	-0.428 (inactive)	-3e-06 (inactive)	0.00315 (inactive)	-13.5% (inactive)	-26.2% (inactive)
CCCC(=O)Nc1nnc(Sc2ccc(N(C)C)cc2)s1	671	4.8% (inactive)	-9.6% (inactive)	96.4	-15.5% (inactive)	97.6	-0.466 (inactive)	-2.9e-05 (inactive)	0.00582 (inactive)	-1.24% (inactive)	-10.3% (inactive)
O=C(Nc1cnccn1)c1cccs1	655	-17.2% (inactive)	-13.1% (inactive)	122	-34.1% (inactive)	110	-0.517 (inactive)	-2.8e-05 (inactive)	0.00591 (inactive)	10.2% (inactive)	12.3% (inactive)
CCOc1ccc(NC(=O)CC2NCCNC2=O)cc1 (stereo not drawn)	738	-10.9% (inactive)	-1.6% (inactive)	126	-39.4% (inactive)	99.2	-0.302 (inactive)	-7e-05 (inactive)	0.00573 (inactive)	9.27% (inactive)	13.9% (inactive)
O=C(OCC(=O)c1ccccc1Br)c1ccccn1	308	2.7% (inactive)	-3.7% (inactive)	98.4	-10.2% (inactive)	95.3	-0.536 (inactive)	-4.2e-05 (inactive)	0.00716 (inactive)	3.27% (inactive)	26.5% (inactive)
CC(C)C(=O)Nc1ccc(C(=O)NCc2cccnc2)cc1	393	9.4% (inactive)	10% (inactive)	102	-115% (inactive)	109	-0.598 (inactive)	1.1e-05 (inactive)	0.00588 (inactive)	-10.7% (inactive)	-31.6% (inactive)

Source: PubChem BioAssay
